A short description of assay [1]: A549 cell viability effects, profiling panel, calcein-AM fluorescence, 48 h, basal (AID 1162). Further: test concentration not given here. As to conditions: higher = more signal.
A short description of assay [2]: adipocyte viability effects, profiling panel, cell-based, 3T3-L1 adipocytes, calcein-AM fluorescence, 48 h, basal (AID 1163). Further: test concentration not given here. As to conditions: 3T3-L1 adipocytes viability, higher = more signal.
Assay [3] in a line: HepG2 cell viability effects, profiling panel, calcein-AM fluorescence, 48 h, basal (AID 1164). Further: test concentration not given here. As to conditions: higher = more signal.
Assay [4] in a line: MM1S cell viability effects, profiling panel, calcein-AM fluorescence, 48 h, basal (AID 1165).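 Further: viability of MM1S multiple myeloma cells under basal unstimulated conditions; test concentration not given here.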 As to conditions: higher = more signal.
Assay [5] can be described thus: basal RPMI8226 viability, no added stimulus, profiling panel, cell-based, calcein-AM fluorescence, 48 h, PK04 Diversity Set (AID 1166).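 Further: cells grown under basal conditions without added stimulus; test concentration not given here.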 The conditions noted are these: RPMI8226 myeloma viability, higher = more signal.
Assay [6] can be described thus: basal HepG2 mitochondrial membrane potential changes, profiling panel, cell-based, JC-1 fluorescence, 24 h, 100 nL compound (AID 1167). Further: test concentration not given here. The conditions noted are these: higher = more signal.
A short description of assay [7]: basal 3T3-L1 adipocyte mitochondrial potential changes, profiling panel, cell-based, JC-1 fluorescence, 3T3-L1 adipocytes, 24 h, 100 nL compound (AID 1168). Further: test concentration not given here. As to conditions: JC-1 mitochondrial fluorescence, higher = more signal, called active from +8 up or from −8 down.
Assay [8] is described as follows: basal RPMI8226 mitochondrial membrane potential changes, profiling panel, cell-based, JC-1 fluorescence, 24 h, 100 nL compound (AID 1169). Further: test concentration not given here. The conditions noted are these: RPMI8226 myeloma, JC-1 mitochondrial potential fluorescence, higher = more signal.
Assay [9] is described as follows: basal MM1S mitochondrial membrane potential changes, profiling panel, cell-based, JC-1 fluorescence, 24 h, 100 nL compound (AID 1170). Further: test concentration not given here. The conditions noted are these: higher = more signal.
Assay [10] is described as follows: A549 lung cancer cell viability effects, profiling panel, resazurin fluorescence, 24 h, PK04 Diversity Set (AID 1171). Further: test concentration not given here. The conditions noted are these: higher = more signal, called active from +8 up or from −8 down.
Assay [11] is described as follows: HepG2 liver cancer cell viability effects, profiling panel, resazurin fluorescence, 24 h, PK04 Diversity Set (AID 1172). Further: test concentration not given here. The conditions noted are these: higher = more signal.
The nature of assay [12]: basal S. cerevisiae growth modulation, no modifier, primary screen, OD600, strain BY4716, 24 h, basal condition (AID 1173). The conditions noted are these: OD600, 24 h, higher = more signal, called active from +8 up or from −8 down.
Assay [13] can be described thus: MM1S myeloma cell viability, profiling panel, resazurin fluorescence, basal, 24 h, PK04 Diversity Set (AID 1174).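 Further: MM1S multiple myeloma cell line; test concentration not given here.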 As to conditions: higher = more signal, called active from +8 up or from −8 down. (The colour change of resazurin is a common sign of viable cells or microbes.)
Assay [14] deals with Dihydroorotate dehydrogenase (quinone), mitochondrial (Plasmodium falciparum (isolate 3D7)) (UniProt Q08210). The experiment in a line: PfDHODH enzyme inhibitors, primary screen, biochemical, C-terminal His tag, absorbance 600 nm (AID 1175).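 Further: recombinant parasite enzyme with a five histidine tag at its C terminus; test concentration not given here.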 The conditions noted are these: DCIP absorbance 600 nm, higher = more signal, called active from +8 up or from −8 down.
Assay [15] in a line: P. aeruginosa biofilm formation inhibitors, primary screen, strain PAO1, LB-PBS medium, absorbance 600 nm (AID 1176). Further: test concentration not given here. The conditions noted are these: P. aeruginosa PAO1 growth/biofilm, A600, 12 h; higher = more signal.
Assay [16] in a line: S. cerevisiae RM11-1a growth modifiers, primary screen, strain RM11-1a, OD600, basal, 24 h (AID 1177).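 Further: cultures grown under basal conditions with no added stressor; test concentration not given here.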 As to conditions: OD600, 24 h, higher = more signal, called active from +8 up or from −8 down.
Assay [17] is described as follows: E. coli acrAB mutant growth effects, primary screen, E. coli filamentation inducers, strain DRC39, OD650, 24 h (AID 1178).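 Further: growth measured as culture turbidity by optical density at 650 nm; test concentration not given here.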 The conditions noted are these: higher = more signal, called active from +8 up or from −8 down.
Assay [18] in a line: E. coli acrAB mutant growth effects, primary screen, E. coli filamentation inducers, strain DRC39, OD650, 48 h (AID 1179).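 Further: screen aims at cell division blockers that make cells filament.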 The conditions noted are these: E. coli DRC39 delta-acrAB growth, higher = more signal, called active from +8 up or from −8 down.
The nature of assay [19]: RPMI8226 myeloma cell viability, profiling panel, resazurin fluorescence, basal, 24 h, PK04 Diversity Set (AID 1180).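 Further: RPMI8826 multiple myeloma cell line at 5000 cells per well; test concentration not given here.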 As to conditions: higher = more signal.
Assay [20] concerns the target E3 ubiquitin-protein ligase XIAP (Homo sapiens) (UniProt P98170). Put plainly: XIAP binders, primary screen, biophysical, small-molecule microarray, fluorescence 635 nm (AID 1181).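 Further: score merges 667 nm emission and signal to noise over triplicate slides.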 The conditions noted are these: small-molecule microarray binding, higher = more signal.

The source made the active and inactive calls. Unless noted, how the calls were made is not given here.

Chain of E3 ubiquitin-protein ligase XIAP (Homo sapiens) (P98170 whole entry, looked up): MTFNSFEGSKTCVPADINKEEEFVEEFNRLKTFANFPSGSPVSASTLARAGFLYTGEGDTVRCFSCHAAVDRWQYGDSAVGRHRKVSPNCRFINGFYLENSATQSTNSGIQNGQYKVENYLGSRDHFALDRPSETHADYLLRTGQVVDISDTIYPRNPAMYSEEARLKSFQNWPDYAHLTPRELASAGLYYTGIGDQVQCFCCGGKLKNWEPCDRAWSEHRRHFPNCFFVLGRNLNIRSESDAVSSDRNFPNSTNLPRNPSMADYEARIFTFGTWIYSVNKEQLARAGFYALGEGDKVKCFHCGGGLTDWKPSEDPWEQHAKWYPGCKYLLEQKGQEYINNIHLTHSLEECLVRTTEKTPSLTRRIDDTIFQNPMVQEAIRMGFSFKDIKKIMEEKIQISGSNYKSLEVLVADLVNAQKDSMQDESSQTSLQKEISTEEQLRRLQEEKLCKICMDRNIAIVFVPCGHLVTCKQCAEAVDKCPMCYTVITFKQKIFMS
Chain of Dihydroorotate dehydrogenase (quinone), mitochondrial (Plasmodium falciparum (isolate 3D7)) (Q08210 whole entry, looked up): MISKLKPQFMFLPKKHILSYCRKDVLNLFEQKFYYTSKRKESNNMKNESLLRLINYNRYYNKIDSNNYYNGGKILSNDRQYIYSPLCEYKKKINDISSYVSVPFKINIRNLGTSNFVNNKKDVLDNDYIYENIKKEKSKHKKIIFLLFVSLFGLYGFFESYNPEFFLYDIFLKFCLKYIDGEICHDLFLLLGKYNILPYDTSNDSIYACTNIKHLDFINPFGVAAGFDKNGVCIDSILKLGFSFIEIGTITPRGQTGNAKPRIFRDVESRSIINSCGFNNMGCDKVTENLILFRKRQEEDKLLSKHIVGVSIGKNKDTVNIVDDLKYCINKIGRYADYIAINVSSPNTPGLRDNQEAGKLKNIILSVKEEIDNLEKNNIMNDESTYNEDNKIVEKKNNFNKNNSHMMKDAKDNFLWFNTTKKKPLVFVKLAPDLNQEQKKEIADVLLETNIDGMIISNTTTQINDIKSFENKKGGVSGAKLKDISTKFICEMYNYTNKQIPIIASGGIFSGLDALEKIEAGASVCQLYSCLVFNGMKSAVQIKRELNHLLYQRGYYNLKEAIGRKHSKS

As for `CN(C)C(=O)[C@@]1(CCS(=O)(=O)c2ccccc2)COC(c2ccc(OCCCO)cc2)=N1`, the z-score was -0.245 in [1]; -0.0285 in assay [2]; -1.28 in assay [3]; -2.08 in [4]; -2.36 in [5]; -1.09 in [6]. For the same compound, the z-score in [7] was -0.0809 (inactive); in assay [8], -0.476; in [9], -1.49; in assay [10], -2.54 (inactive); in assay [11], -0.837; in assay [12], 1.14 (inactive). Also, the z-score in assay [13] is -2.38 (inactive); in assay [15], 1.03 (inactive); in assay [16] it was 1.08 (inactive); in assay [17], 0.73 (inactive); in assay [18], 0.56 (inactive); in assay [19], -2.08. The composite z-score in assay [14] is 0.989 (inactive); in assay [20], -0.0502.
`COC(=O)C(CC#Cc1ccc2c(c1)[C@]1(C(=O)N2)[C@H](c2ccc(OCCO)cc2)N2[C@H](c3ccccc3)[C@H](c3ccccc3)OC(=O)[C@H]2[C@@H]1C(=O)Nc1nc2ccccc2s1)C(=O)OC`: the z-score is 0.214 in [1]; 0.368 in [2]; 0.94 in assay [3]; -2.56 in assay [4]; -2.73 in [5]; -2.98 in assay [6]. For the same compound, the z-score in assay [7] was 1.67 (inactive); in assay [8] it was -1.11; in assay [9] it was -1.29; in assay [10], 0.84 (inactive); in [11], 1.51; in assay [12], 2.09 (inactive). For the same compound, the z-score is 0.932 (inactive) in assay [13]; 2.98 (inactive) in assay [15]; 3.16 (inactive) in assay [16]; 1.01 (inactive) in assay [17]; 0.824 (inactive) in assay [18]; -0.257 in [19]. In addition, the figures for the composite z-score in assay [14] and in assay [20] were -0.983 (inactive) and -0.138, respectively.
Consider `CCOC(=O)C[C@H]1[C@H](OC(=O)c2ccc(C(=O)c3ccccc3)cc2)[C@@H](NC(=O)c2ccccc2)c2cc(OCCCO)ccc2N1C(=O)Cc1ccc(OC)cc1`, for which the z-score is 1.21 in assay [1]; -0.0981 in [2]; 0.316 in [3]; -0.797 in [4]; 0.0179 in assay [5]; 1.95 in [6]. Moreover, the z-score in assay [7] was 0.591 (inactive); in assay [8] it was -0.696; in assay [9], -0.231; in [10] it was 0.261 (inactive); in [11], 0.844; in [12], 0.0931 (inactive). The z-score in [13] is 0.399 (inactive); in assay [15], 0.62 (inactive); in assay [16], 0.17 (inactive); in assay [17], 0.722 (inactive); in assay [18] it was 0.419 (inactive); in assay [19], 0.702. For the same compound, the composite z-score is 0.107 (inactive) in assay [14] and -0.102 in assay [20].
In the case of `COCCOC(=O)N1C(=O)[C@@]2(c3ccccc31)[C@H](C(=O)N1CCc3cc(OC)c(OC)cc3C1)[C@H]1C(=O)O[C@H](c3ccccc3)[C@H](c3ccccc3)N1[C@@H]2c1ccc(OCCO)cc1`, the z-score is 1.23 in assay [1]; 1.48 in assay [2]; 0.852 in [3]; -1.1 in [4]; 0.494 in assay [5]; 0.384 in assay [6]. Besides, the z-score in [7] was 0.139 (inactive); in assay [8], -0.618; in assay [9] it was -0.483; in assay [10], 0.779 (inactive); in assay [11], -0.484; in assay [12], 1.26 (inactive). The z-score in assay [13] is -0.13 (inactive); in assay [15], 2.41 (inactive); in [16], 2.61 (inactive); in assay [17], -0.259 (inactive); in [18], 0.144 (inactive); in [19] it was 0.549. Moreover, the composite z-score was -0.76 (inactive) in [14] and -0.0405 in [20].
Turning to `CCCC[C@@H]1C[C@H]1[C@@H](NC(=O)C(C)(C)C)c1ccc(C(F)(F)F)cc1`, the z-score in [1] is -1.63; in [2] it was 0.434; in [3], -1.6; in [4], -2.43; in assay [5], -3.05; in assay [6], -0.754. Also, the z-score is -1.64 (inactive) in assay [7]; -0.204 in assay [8]; -1.8 in assay [9]; 0.419 (inactive) in [10]; -0.549 in [11]; 0.594 (inactive) in assay [12]. In addition, the z-score was -0.858 (inactive) in assay [13]; 3.07 (inactive) in assay [15]; 1.17 (inactive) in [16]; -0.483 (inactive) in assay [17]; -0.631 (inactive) in assay [18]; 2.01 in assay [19]. The composite z-score in assay [14] was -3.55 (inactive); in [20] it was 0.0256.
In the case of `Cc1ccc([C@@H]2C[C@@H](Sc3ccccc3)[C@H](C(=O)O)CN2S(=O)(=O)c2ccc(C)cc2)cc1`, the z-score in [1] was -0.687; in assay [2] it was 0.154; in assay [3] it was -0.316; in [4], -0.681; in assay [5] it was -3.33; in assay [6], -1.2. In addition, the z-score is -0.183 (inactive) in assay [7]; -0.268 in [8]; 0.928 in [9]; 0.39 (inactive) in [10]; 0.391 in [11]; -1.58 (inactive) in [12]. The z-score was -1.48 (inactive) in assay [13]; 0.657 (inactive) in assay [15]; 0.455 (inactive) in assay [16]; -0.634 (inactive) in assay [17]; -0.518 (inactive) in assay [18]; -0.738 in assay [19]. In addition, the composite z-score in [14] was -0.351 (inactive); in assay [20], 0.312.
Consider `COc1ccc([Si](C)(C)[C@H]2[C@H](CCO)O[C@@]3(C(=O)N(Cc4ccc(N(C=O)c5ccccc5)cc4)c4ccccc43)[C@@H]2C)cc1`, for which the z-score is -0.585 in [1]; -1.32 in [2]; -2.76 in [3]; -1.48 in assay [4]; -3.78 in assay [5]; 0.119 in [6]. For the same compound, the z-score is -0.393 (inactive) in [7]; -1.03 in assay [8]; -1.88 in assay [9]; -1.68 (inactive) in [10]; -1.57 in assay [11]; 1.83 (inactive) in assay [12]. Also, the z-score is -3.71 (inactive) in assay [13]; 2.06 (inactive) in [15]; 4.71 (inactive) in assay [16]; 0.216 (inactive) in assay [17]; -0.495 (inactive) in assay [18]; -2.77 in assay [19]. Besides, the composite z-score in [14] was 0.041 (inactive); in [20], -0.163.
With `C=CCOC(=O)[C@H]1[C@@H]2C(=O)O[C@@H](c3ccccc3)[C@@H](c3ccccc3)N2[C@@H](c2ccc(OCCOC(=O)[C@H]3C[C@H]4C(=O)N[C@@H](CCCCNC(C)=O)C(=O)N4[C@H]3c3cccc(OCCO)c3)cc2)[C@]12C(=O)Nc1ccccc12`, the z-score in assay [1] was -0.112; in [2], 0.457; in [3], -0.696; in assay [4] it was -0.297; in assay [5] it was 0.728; in assay [6], -0.235. Also, the z-score in assay [7] was 1.91 (inactive); in assay [8] it was -0.0898; in assay [9] it was -0.67; in [10] it was 0.319 (inactive); in [11] it was 0.514; in [12], 0.922 (inactive). In addition, the z-score is 0.618 (inactive) in [13]; 3.14 (inactive) in assay [15]; 1.29 (inactive) in assay [16]; 0.561 (inactive) in assay [17]; -0.581 (inactive) in assay [18]; 0.491 in assay [19]. The composite z-score is 0.592 (inactive) in assay [14] and -0.0338 in assay [20].
In the case of `O=C(NC1CC1)[C@@H]1c2ccccc2C(=O)N(Cc2ccccc2Cl)[C@H]1c1ccc(CO)cc1`, the z-score was 3.23 in [1]; 1.4 in assay [2]; 2.25 in assay [3]; -0.867 in assay [4]; 0.97 in assay [5]; 2.95 in assay [6]. In addition, the z-score in assay [7] was 0.623 (inactive); in assay [8], -0.566; in assay [9] it was 1.41; in [10] it was 1.76 (inactive); in assay [11], 0.382; in assay [12], -2.09 (inactive). Further, the z-score in [13] was -0.0621 (inactive); in [15], 0.994 (inactive); in assay [16], -2.66 (inactive); in assay [17], 1.28 (inactive); in [18] it was 1.49 (inactive); in assay [19] it was 0.69. For the same compound, the figures for the composite z-score in [14] and in assay [20] were -1.36 (inactive) and 0.0297, respectively.

The values above are taken from PubChem BioAssay.
